Screen size: about 360,000 compounds; about 160 (0.044%) were called active. Rule as the data show it: active = survival enhancement above about 18%; inactive = the rest. The list comes from a sample in which actives are over-represented; it also holds similar structures and randomly drawn compounds.

The nature of the test: compounds raising survival of dissociated human iPSCs – cell-based, ATPlite luminescence, primary screen (AID 602274).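 Also: cells exposed to compounds for 16 hours before the ATP read.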 The note with it: hiPSC single-cell survival, at 20 µM, active compounds read high, 100% = ROCK inhibitor wells, 0% = DMSO. In general terms: Cellular ATP, detected with luciferase, serves as a proxy for viable cell number.
Regarding `CCC(Cc1ccccc1)NC(=O)C1CCCCC1` (stereo not drawn), the survival enhancement was -0.3% (inactive).
In the case of `NNC(=O)c1cnn(-c2ccccc2)c1C(F)(F)F` it was -0.5% (inactive).
Take `CCNC(=O)N1CCCC(C(=O)c2ccc(-c3ccccc3)cc2)C1` (stereo not drawn): the survival enhancement was 1.4% (inactive).
As for `O=C(NCC(c1ccco1)N1CCc2ccccc2C1)c1ccccc1Cl` (stereo not drawn), the figure is -0.3% (inactive); as for `Cc1ccc(NC(=O)c2cnc(SCC(=O)NCC3CCCO3)n(C)c2=O)cc1` (stereo not drawn), 1.7% (inactive).
In the case of `Cc1ccc(S(=O)(=O)N2CCOCC2)cc1NC(=O)COC(=O)c1cnccn1` it was -1.4% (inactive).
With `Cc1ccc(Nc2c(O)nc[nH]c2=O)cc1C`, the survival enhancement was 0.4% (inactive).
As for `CCCCNC(=O)CCn1nc(-c2ccc(Cl)cc2)ccc1=O`, the figure is 0% (inactive); as for `O=C(Nc1ccc(N2CCOCC2)nc1)c1c(F)cccc1F`, -0.6% (inactive); as for `COc1ccc(-c2ccc(CNCCCN3CCOCC3)o2)cc1Cl`, -1.8% (inactive).
As for `COc1ccc(CCNC(=O)CN2C(=O)COc3ccc(S(=O)(=O)N4CCCC4)cc32)cc1OC`, the figure is 0.4% (inactive); as for `COc1ccc(OC)c(CCNC(=O)CCn2ccc3cc(S(=O)(=O)N4CCCC4)ccc32)c1`, -0.3% (inactive); as for `N=C1C(=O)OCC1c1ccccc1NC(=O)CN1CCCCC1` (stereo not drawn), -0.4% (inactive).
As for `O=C(Nc1ccccc1-c1ccccc1)c1ccccc1[N+](=O)[O-]`, the figure is 0.6% (inactive); as for `COC(=O)c1ccc(CN2CCCC(C(=O)Nc3cccc(-n4cnnn4)c3)C2)cc1` (stereo not drawn), 0.6% (inactive).
Regarding `CCCCN(C(=O)c1ccc2ccccc2c1)c1c(N)n(CCCC)c(=O)[nH]c1=O`, the survival enhancement is -0.4% (inactive).
As for `N#C/C(=C(\O)C(F)(F)F)c1nnc2n1CCCCC2`, the figure is 2% (inactive).
In the case of `C=CC(COCc1ccccc1)N(CC(=O)OC)S(=O)(=O)c1cc(Br)ccc1OC` (stereo not drawn), the survival enhancement was -0.4% (inactive).
As for `COc1ccccc1NC(=O)C(C)OC(=O)CC1CCCC1` (stereo not drawn), the figure is -0.5% (inactive).
As for `CC(=NCc1ccc2c(c1)OCO2)C1=C(O)c2ccccc2C1=O`, the figure is 2.2% (inactive); as for `O=C(COC(=O)C12CC3CC(CC(O)(C3)C1)C2)NC12CC3CC(CC(C3)C1)C2`, 4.1% (inactive).
In the case of `COC(=O)C(C)Sc1ccc2nnc(-c3cccc(F)c3)n2n1` (stereo not drawn) it was 1.5% (inactive); in that of `CCC(=NC1CC(C)(C)NC(C)(C)C1)C1=C(O)CC(C)(C)CC1=O`, -1.8% (inactive).

Values taken from PubChem BioAssay AID602274 (Sanford-Burnham Center for Chemical Genomics, 2012).
